Source: PubChem BioAssay
Apoferritin bind = binds horse apoferritin like a general anesthetic | apoferritin/1-aminoanthracene competitive binding, fluorescence | Potency, µM (titrated, usually from 77.5 µM), usual class: inhibitors | AID 485281 | 350,000 compounds, 0.074% hits | P02791; also: nearly all actives have a fitted effect of over 20% in size
Target sequence (P02791 2-175 limits assumed): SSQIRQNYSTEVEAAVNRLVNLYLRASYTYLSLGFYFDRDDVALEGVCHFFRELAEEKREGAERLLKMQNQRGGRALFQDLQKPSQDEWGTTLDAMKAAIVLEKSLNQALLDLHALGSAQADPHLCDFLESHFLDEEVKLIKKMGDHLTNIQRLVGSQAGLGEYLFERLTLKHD
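Concentration-response curves derived by four-parameter Hill fitting of normalized fluorescence, where compounds displaced 1-AMA from 10 uM horse apoferritin following a brief 10 min room-temperature incubation; propofol titration acted as positive control.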
ERG Ets-DNA blk = blocks human ERG Ets domain binding to DNA | Potency, µM (highest dose often 76.9 µM), hits mostly inhibitors | P11308 | 370,000 compounds, 0.028% hits | fluorescence polarization, His-ERG Ets domain / labelled DNA; active = well fitted inhibition curve with a large enough effect in the polarisation, with a control signal flat; inconclusive = small, poorly fitted or top-dose-only effect, or effect the other way, or a change in a side signal; inactive = no such curve, though single readings can be large or run the other way; the % refers to the polarisation;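 also: polarization taken with two DNA probes labelled with fluorescein and Texas red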
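His-tagged ERG Ets domain (1 uM in the protein solution; 300mM KCl, 50mM Tris-HCl, 1mM EDTA, 1mM DTT, pH 7.5) received compound, then a probe mix of 5 nM fluorescein-DNA and 100nM Texas-615-DNA. Fluorescence polarization was read for both dyes.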
MmCpn inh = blocks the Methanococcus maripaludis chaperonin Mm-Cpn; purified Mm-Cpn ATPase, ADP Transcreener TR-FRET; Potency, µM (doses to about 76.9 µM), hits mostly inhibitors; 330,000 compounds, 0.031% hits; also: nearly all actives have a fitted effect of over 80% in size
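Reaction buffer contained 30 mM Tris pH 7.4, 100 mM KCl, 5 mM MgCl2 and 1 mM DTT. Mm-CPN (25 nM final) hydrolysed 10 uM ATP over 30 min at 37°C; ADP was read by HTRF.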
CCT modulator = changes cytosolic chaperonin activity; purified chaperonin ATPase assay, HTRF ADP detection, 30 min; activity change, % (test concentration not listed), hits read low; 360,000 compounds, 0.3% hits; AID 651819; in the data active = activity change below about -30%
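Enzyme 40 or 20 nM (batch-dependent) in Tris pH 7.4/KCl/MgCl2/DTT; cpd 76 uM single point; ATP 10 uM; 30 min 37 °C; Transcreener ADP HTRF detection, 30 min RT; ratio 665/615.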
Large screens that a line does not name were inactive; ! = not confirmed by another sample. Sampled rows, rich in hits. Any-hit rate of the full collection: about 0.39%. Unless noted, calls follow the shape of the dose curve; as a rule, active = well fitted curve in the direction sought with a large enough effect; inconclusive = small, poorly fitted or top-dose-only effect, or another doubt; inactive = no such curve, though single readings can be large; an effect the other way counts as inactive or inconclusive.

COc1ccc2occ(C(=O)c3ccc(N)cc3)c2c1	none
O=c1[nH]c2cc(Cl)ccc2n(CCNc2ncc(C(F)(F)F)cc2Cl)c1=O	CCT modulator -67
Cc1cc(C[n+]2ccsc2N)c2ncccc2c1	MmCpn inh 40µM
COc1ccc(CNC(=O)CC2C[C@H](C(=O)N(C(C)C)C(C)C)[C@@]3(C)c4[nH]c5ccccc5c4CCN3C2=O)cc1OC (some centres not stated)	CCT modulator -47 (no result: Apoferritin bind)
Cc1ccc(C)c(N(CC(=O)Nc2ccc(-c3nc4ccc(C)cc4s3)cc2)S(C)(=O)=O)c1	none
C=CN1CCCC1=O	none (no result: ERG Ets-DNA blk, MmCpn inh, CCT modulator)
CCOc1ccc2[nH]cc(C(=O)N3CCN(C4CCCCC4)CC3)c(=O)c2c1	CCT modulator -57 (no result: Apoferritin bind, ERG Ets-DNA blk, MmCpn inh)
COc1cc(OC)c(OC)cc1/C=N/Nc1nc2ccccc2[nH]1	none
COc1ccccc1OCCn1nnc2ccccc21	CCT modulator -55
COc1cccc(C(=O)c2c[nH]c(C(=O)NCc3ccco3)c2)c1	CCT modulator -42
CCOC(=O)c1c(NC(=O)c2cccs2)sc2c1CCC2	MmCpn inh inconclusive, CCT modulator -33 (no result: ERG Ets-DNA blk)
O=C(NC1CCc2ccccc21)c1cc(COc2ccc(F)cc2Cl)on1 (configuration not stated)	Apoferritin bind inconclusive
CCOCCCNC(=O)c1cn(CC)c2ccc(S(=O)(=O)N3CCCC3)cc2c1=O	CCT modulator -52
O=C(Cn1cc2c(n1)CCCC2)NCCCN1CCN(c2ccccc2F)CC1	CCT modulator -46
CCOc1cc(-c2ccc(OC(=O)c3ccccc3F)cc2)cc(=O)c2c(C)oc(C)c12	none (no result: MmCpn inh, CCT modulator)
CCOC(=O)C1=C(c2ccccc2)c2cc(OC)ccc2OC1C(=O)OCC (configuration not stated)	none (no result: ERG Ets-DNA blk, MmCpn inh, CCT modulator)
COc1cccc2c1C(=O)c1c(O)c3c(c(O)c1C2=O)C[C@](O)(C(C)=O)C[C@H]3O[C@@H]1C[C@@H](N)[C@@H](O)[C@@H](C)O1	ERG Ets-DNA blk inconclusive (no result: Apoferritin bind)
CCOC(=O)C1CCCN(C(=O)c2ccc(C)c(NC(=O)C3=C(C)OCCS3)c2)C1 (configuration not stated)	CCT modulator -66
Cn1c(C(=O)N2CCCc3ccccc32)cc2sccc21	Apoferritin bind 13µM
COc1cccc2c1C(=O)c1c(O)c3c(c(O)c1C2=O)CC(O)(C(C)=O)CC3OC1CC(O)C(O)C(C)O1 (configuration not stated)	ERG Ets-DNA blk 2.5µM (no result: Apoferritin bind, MmCpn inh)
FC(F)C(F)(F)c1cc(-c2ccc(Cl)cc2)n[nH]1	none
CCc1cccc(NC(=O)C2CCCN(S(=O)(=O)c3c(C)[nH]c(=O)[nH]c3=O)C2)c1 (configuration not stated)	CCT modulator -41 (no result: MmCpn inh)
O=C(O)c1sccc1S(=O)(=O)N1CCN(c2ccc(C(F)(F)F)cn2)CC1	none
CCOc1cc2c(cc1OCC)C(c1c(F)cccc1Cl)CC(=O)N2 (configuration not stated)	none (no result: MmCpn inh, CCT modulator)
CCc1n[nH]c(=S)n1/N=C/c1ccc(N(C)c2ccccc2)cc1	ERG Ets-DNA blk 5µM
Clc1ccccc1CN(Cc1ccco1)Cc1nnnn1C1CCCC1	CCT modulator -70
Cc1ccc(Cc2c(C)nc3nc(SCC(=O)NCCC(C)C)nn3c2C)cc1	none (no result: MmCpn inh, CCT modulator)
COC(=O)CN1C(C(=O)c2ccccc2)=C(OC(=O)c2ccc(C)cc2)c2ccccc2S1(=O)=O	none (no result: MmCpn inh, CCT modulator)
Cc1ccc(S(=O)(=O)Nc2ccc3c(c2)C(=O)N([C@H](C)CO)C[C@H](C)[C@@H](CN(C)C(=O)NC2CCCCC2)OCCCC[C@@H](C)O3)cc1	none (no result: Apoferritin bind, ERG Ets-DNA blk, MmCpn inh)
CC1Oc2ccccc2C=C1/C=N/NC(=O)c1ccccc1 (configuration not stated)	CCT modulator -45
COc1ccc(Cc2nnc(NC(=O)CSc3ccccc3)s2)cc1	none (no result: ERG Ets-DNA blk)
COc1ccc(CC(N)c2csc(Nc3cc(Oc4ccccc4)ncn3)n2)cc1 (configuration not stated)	CCT modulator -36 (no result: Apoferritin bind, ERG Ets-DNA blk, MmCpn inh)
CN(C)CCOC(c1ccc(Cl)cc1)c1ccccn1 (configuration not stated)	CCT modulator -51!
O=C(Nc1ccc(Cl)cc1)C1CCCN(S(=O)(=O)c2ccc3[nH]c(=O)ccc3c2)C1 (configuration not stated)	Apoferritin bind inconclusive (no result: MmCpn inh, CCT modulator)
CCCC[C@H](NC(=O)[C@@H]1CCCN1C(=O)[C@H]1CCCN1C(=O)[C@H](Cc1ccccc1)NC(=O)[C@@H](Cc1c[nH]c2ccccc12)NC(=O)[C@H](C)NC(=O)[C@H](CCCN=C(N)N)NC(=O)OC(C)(C)C)C(N)=O	none (no result: ERG Ets-DNA blk, MmCpn inh, CCT modulator)
O=c1cc(Cl)[nH]c(=O)n1CCNc1ncc(C(F)(F)F)cc1Cl	none
CCCCNCCCOc1cccc(Cl)c1	none
Cc1ccc(S(=O)(=O)Nc2ccc3c(c2)C(=O)N([C@H](C)CO)C[C@H](C)[C@H](CN(C)C(=O)Nc2cccc4ccccc24)OCCCC[C@@H](C)O3)cc1	CCT modulator -31 (no result: Apoferritin bind, ERG Ets-DNA blk, MmCpn inh)
Cc1cccc2nc(CNC(=O)CC3C(=O)NCCN3Cc3cccc(F)c3)cn12 (configuration not stated)	CCT modulator -43
CCc1ccc(NC(=O)C2CCCN(S(=O)(=O)c3ccc4[nH]c(=O)ccc4c3)C2)cc1 (configuration not stated)	CCT modulator -71
